According to PubChem BioAssay AID720700 (The Scripps Research Institute Molecular Screening Center, 2013):
Hit rate of the full screen: of about 370,000 compounds, about 3,100 (0.84%) were called active. Rule as the data show it: active = inhibition above about 9.5%; inactive = the rest. The sample as a whole holds a higher share of actives than the screen did.

target: 1-phosphatidylinositol 4,5-bisphosphate phosphodiesterase gamma-1 (Homo sapiens) (UniProt P19174); assay: blockers of human PLCG1 activity – biochemical, fluorescence, purified enzyme, primary screen (AID 720700); conditions: purified PLC-gamma1, fluorogenic substrate, at 12.2 µM, hits give high values
Sequence (P19174 whole entry, looked up): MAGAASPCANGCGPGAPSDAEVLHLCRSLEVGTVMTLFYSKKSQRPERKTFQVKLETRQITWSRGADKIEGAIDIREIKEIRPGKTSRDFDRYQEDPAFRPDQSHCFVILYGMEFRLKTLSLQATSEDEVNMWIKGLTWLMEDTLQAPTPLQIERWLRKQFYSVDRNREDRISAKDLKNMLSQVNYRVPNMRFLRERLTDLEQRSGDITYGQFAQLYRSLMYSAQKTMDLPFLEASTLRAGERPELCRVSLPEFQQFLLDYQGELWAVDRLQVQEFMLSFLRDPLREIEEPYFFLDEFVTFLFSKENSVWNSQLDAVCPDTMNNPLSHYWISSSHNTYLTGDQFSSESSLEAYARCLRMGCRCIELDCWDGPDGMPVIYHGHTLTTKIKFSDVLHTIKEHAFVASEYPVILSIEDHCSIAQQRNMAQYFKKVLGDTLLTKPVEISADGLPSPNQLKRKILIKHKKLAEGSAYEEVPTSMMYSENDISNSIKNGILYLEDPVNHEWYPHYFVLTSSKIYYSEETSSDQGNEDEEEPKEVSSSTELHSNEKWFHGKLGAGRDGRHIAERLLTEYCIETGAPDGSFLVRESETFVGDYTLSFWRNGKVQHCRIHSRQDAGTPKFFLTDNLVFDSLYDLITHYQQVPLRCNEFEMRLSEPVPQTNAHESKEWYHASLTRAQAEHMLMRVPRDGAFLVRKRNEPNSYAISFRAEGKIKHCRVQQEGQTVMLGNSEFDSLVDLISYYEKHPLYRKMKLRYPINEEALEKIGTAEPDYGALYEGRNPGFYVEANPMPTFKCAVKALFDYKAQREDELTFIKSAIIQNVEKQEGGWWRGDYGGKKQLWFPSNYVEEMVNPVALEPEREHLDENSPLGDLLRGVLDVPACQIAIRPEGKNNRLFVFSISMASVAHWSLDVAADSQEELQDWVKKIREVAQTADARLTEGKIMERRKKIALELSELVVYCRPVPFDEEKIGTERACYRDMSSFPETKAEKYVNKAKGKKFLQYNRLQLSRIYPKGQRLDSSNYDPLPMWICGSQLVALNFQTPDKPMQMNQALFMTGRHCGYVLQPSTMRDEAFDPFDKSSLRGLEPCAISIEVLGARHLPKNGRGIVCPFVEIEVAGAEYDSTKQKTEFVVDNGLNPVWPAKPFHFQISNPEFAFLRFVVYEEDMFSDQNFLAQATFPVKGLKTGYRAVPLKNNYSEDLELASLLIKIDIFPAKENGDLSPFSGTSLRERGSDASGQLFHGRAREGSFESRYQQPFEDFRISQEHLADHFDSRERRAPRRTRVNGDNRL

inhibition, inactive:
COc1ccc([C@H]2OC(=O)C[C@H]2C(=O)N2CCN(c3ccccc3F)CC2)cc1OC 0.67%
COc1ccc(C(C)=O)cc1COc1ccc(Cl)c(C)c1 2.04%
CC1(C)Cc2cccc(OCC(=O)Nc3nccs3)c2O1 0.31%
COc1ccccc1C(=O)N1CCNC(=O)C1CC(=O)Nc1ccc(Cl)cc1 (configuration not stated) 7.83%
Cc1ccc(C(=O)N(Cc2ccccn2)CC2CCCO2)cc1 (configuration not stated) 0.65%
Cc1ccccc1CN1CCCCC(NC(=O)Nc2ccccc2F)C1=O (configuration not stated) 4.92%
O=C1C(=O)N(Cc2ccc(-c3ccsc3)cc2)c2ccc(OC(F)(F)F)cc21 -5.5%
Cc1ccc(-n2c(SCC(=O)Nc3ccc(S(=O)(=O)Nc4nccs4)cc3)nnc2-c2ccncc2)cc1 -4.02%
Cc1ccc(C2=CCN(C)C(=O)N2c2ccc(Cl)cc2)cc1 -0.42%
COc1ccc(C(=O)Nc2c(N)nc(SCC(=O)Nc3ccc(C(C)=O)cc3)[nH]c2=O)cc1 -0.47%
CCc1c(C)nc(N2CCN(Cc3ccccc3)CC2)[nH]c1=O -1.09%
O=C1c2ccccc2C(O)N1Cc1ccccc1Cl (configuration not stated) -1.89%
CN(C)/C=C/c1c(C#N)c(=O)ncn1Cc1ccccc1 2.62%
COc1ccc(NC(=O)N2CCCC2C(=O)NCc2ccccc2Cl)cc1 (configuration not stated) -0.63%
COC[C@@H]1CCCN1c1ccc2c(c1)O[C@H](C)CCN(C1CC1)S2(=O)=O -1.38%
CCOC(=O)C(=O)N(Cc1ccccc1)c1ccccc1C(=O)Nc1cc(OC)ccc1OC 2.22%
C#CCCN([C@H](C(=O)OC)C(C)C)S(=O)(=O)c1ccc(F)cc1Br -1.82%
CCCCC1S/C(=N/N=C/c2cccs2)NC1=O (configuration not stated) -0.02%
CCOC(=O)[C@@]12CCC3=C1N(CCC3)C(=O)[C@H](CC(=O)N1CCN(C(=O)c3ccco3)CC1)C2 -1.32%
O=C(c1ccccn1)c1ncc(C(F)(F)F)cc1Cl 1.59%
O=[N+]([O-])c1cc(C(F)(F)F)ccc1NCCc1ccncc1 -0.57%
COc1ccc(C2CC=C(C(=O)O)C(c3ccccc3F)N2S(=O)(=O)c2ccc(C)cc2)cc1OC (configuration not stated) -0.05%
O=C(CCNC(=O)c1ccc(Br)cc1)Nc1cccc(S(=O)(=O)N2CCCCC2)c1 -1.23%
Cc1cccc(NS(=O)(=O)c2ccc(C)c(C(=O)NCC(c3ccccc3)N(C)C)c2)c1 (configuration not stated) 2.63%
COc1cccc(N2CCN(CC(=O)N(C)Cc3ccc(F)cc3)CC2)c1 0.54%
Cc1ccc(-c2nc(C3CCCN(S(=O)(=O)c4ccc(Br)s4)C3)no2)cc1 (configuration not stated) 0.61%
O=C(CSc1nc2sc3c(c2c(=O)n1-c1ccccc1)CCCC3)NN=Cc1ccc(OCc2ccccc2)cc1 -0.49%
COC(=O)C1CN(CCc2ccccc2)CCS(=O)(=O)N1Cc1cccc(Cl)c1 (configuration not stated) 0.86%
COCCCN(C(=O)Cn1ncc2c(=O)oc3ccc(C)cc3c21)C(C)c1ccncc1 (configuration not stated) 2.83%
NC(c1csc(NC(=O)Nc2cccc(C(F)(F)F)c2)n1)C1CCCCC1 (configuration not stated) 6.49%
O=C(O)C1CCCCC1C(=O)N1CCN(S(=O)(=O)c2ccc(F)cc2)CC1 (configuration not stated) 4.99%
C=CCN1C(=O)[C@H](CC(=O)NCCCN2CCCC2=O)[C@@]2(C(=O)OCC)CCCC=C12 -1.95%
Cc1ccc(S(=O)(=O)N2CCCCC2)cc1NC(=O)CCNC(=O)c1ccccc1Cl 6.23%
CCCCCN1CCCCC(NC(=O)C(C)CCC)C1=O (configuration not stated) 0.76%
Cc1cccc(NC(=O)C[C@H]2CC[C@H]3[C@@H](COc4ccc(NC(=O)Nc5ccccc5)cc4C(=O)N3C)O2)c1 3.76%
O=C(CNCCO)NC12CC3CC(CC(C3)C1)C2 9.27%
O=C(NCCCc1ccccc1)[C@H](Cc1ccccc1)NC1(C(=O)NCCc2c[nH]c3ccccc23)CCC1 -0.08%
CCc1c(C)nc(SCC(=O)NC2CCCC2)[nH]c1=O 0.69%
CCOc1cc2[nH]c(=S)n(Cc3ccc(C(=O)N4CCN(C)CC4)cc3)c(=O)c2cc1OCC -0.53%
Cc1ccccc1NC(=O)Cn1nnc(-c2ccccc2F)n1 0.94%
CC(=O)c1cc(-c2ccc3ccccc3c2)c(=O)n2c1CCC2 -43.4%

inhibition, active:
Cc1ccc(C23CC4CC(CC(C(=O)NCC(=O)O)(C4)C2)C3)cc1 9.87%
CCOC(=O)N1CCC(c2cc(=O)n(-c3ccccc3)[nH]2)CC1 9.95%
CN(CC(=O)Nc1ccccc1Cl)C(=O)COc1cccc2c1OC(C)(C)C2 11.8%
O=C(CCNS(=O)(=O)c1ccc(Br)cc1)NCC1CCCO1 (configuration not stated) 12.3%
CC1(C(=O)NCc2ccccc2)CSCC(=O)N1CCCN1CCOCC1 (configuration not stated) 10.3%
COCc1cc(C(C)=O)ccc1OC 12.2%
C/C(CC(C)C)=N\Oc1nc(C)cc(C)n1 9.91%
CN(C(=O)c1ccc(NC(=O)Cc2cccc(NC(=O)C3CCN(C(=O)c4ccccc4)CC3)c2)cc1)C1CC1 10.7%
CCC1S/C(=N/N=C/c2ccco2)NC1=O (configuration not stated) 10.6%
Cc1ccc(C(=O)N2CCN(C(=O)N3CCOCC3)CC2)cc1 10.4%
COCCNC(=O)C(c1ccc(O)cc1)N(C(=O)CCC(=O)Nc1nccs1)c1ccc(C)cc1 (configuration not stated) 15.2%
